Assay outcomes: PubChem, several laboratories
hiPSC survival – enhancers of single-cell hiPSC survival, primary screen, ATPlite luminescence. survival enhancement, % at 20 µM. actives 0.044% (n = 360,000). AID 602274, 2012. 100% = ROCK inhibitor wells, 0% = DMSO; in the data active means survival enhancement above about 18%;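 further: cells exposed to compounds for 16 hours before the ATP read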
Myeloid diff 2 – induction of myeloid progenitor differentiation, primary screen, cell-based, flow cytometry, MLPCN library. ER-HoxA9 myeloid progenitors, lysozyme-GFP differentiation. calls only at 10 µM. actives 1% (n = 360,000). AID 624256, 2012;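 active means normalized GFP-positive differentiation at or above the plate's own cutoff, the solvent-only control mean plus 3 SD; inconclusive means no clear call, values can overlap the other calls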;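 further: cells exposed to compound for four days before flow analysis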
ABCB6 inh 2 – ABCB6 transporter inhibitors, primary screen, K562-ABCB6 cells, flow cytometry, MLPCN library. ATP-binding cassette sub-family B member 6 (Homo sapiens), Q9NP58. K562-ABCB6 porphyrin accumulation, 1 h; active compounds read low. fluorescence ratio to DMSO, % at 10 µM. actives 0.19% (n = 360,000);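 active means fluorescence ratio to DMSO below 75%, the collection mean minus 3 SD; inconclusive means too few cells collected in the well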;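 further: signal is porphyrin accumulated inside mitochondria; 100% equals median channel fluorescence of DMSO control wells; lower ratio means ABCB6 inhibition with less porphyrin fluorescence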
H9c2 protect – cardioprotection against H2O2-induced cell death, primary screen, uHTS, H9c2 cells, ATPLite luminescence | H9c2 cardiomyocytes, H2O2 injury protection, 2 h | protection from H2O2 cell death, % at 20 µM | actives 0.63% (n = 360,000) | AID 588492, 2011;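 active means compounds giving at least 50% protection of heart cells from peroxide-induced death in the single-dose screen, raw or plate-pattern-corrected value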;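 further: 0% = DMSO wells with peroxide and 100% = DMSO wells without peroxide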
beta cell repl – inducers of MIN6 beta-cell proliferation, primary screen, ATP luminescence, uHTS; MIN6 cells proliferation, ATPlite luminescence, 48 h; cells starved in 0.2% serum; 100% = growth in 10% serum; proliferation, % at 10 µM; actives 0.29% (n = 330,000);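 active means compounds whose signal lies at least 3.5 SD above the mean of all wells on their plate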;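 further: 0% = DMSO-treated cells in low-serum medium and 100% = 10% serum control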
ABCB6 inh CP1 – ABCB6 transporter inhibitors, confirmation, K562-ABCB6 cells, flow cytometry, cherry pick 1. shares compounds with ABCB6 inh 2. K562-ABCB6 porphyrin accumulation, 1 h; active compounds read low. ratio response (% of DMSO), % at 10 µM. 700 tested, under 10 active. AID 602430, 2012;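 active means repeat-averaged ratio response below 75% of DMSO, the collection mean minus 3 SD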;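 further: median porphyrin fluorescence at 575 nm with 488 nm excitation from mitochondria; lower ratio means less porphyrin signal so ABCB6 inhibition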
K562 vector FC – empty-vector K562 compound effect – cell-based, flow cytometry, cherry pick set 2, counter-screen for ABCB6 inhibitor project, dose response. shares compounds with ABCB6 inh 2. K562 empty-vector cells, flow cytometry fluorescence, 1 h. percent response (fluorescence), % at 100 µM. 25 tested, under 10 active. AID 624484, 2012;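 active means compounds whose half-maximal effective concentration is below 100 µM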
Active calls of the source: *; i = inactive; ? = inconclusive; · = no result shown. This is a sample that favours compounds with a hit; in the whole collection about 2.2% have one here.

SMILES	hiPSC survival	Myeloid diff 2	ABCB6 inh 2	H9c2 protect	beta cell repl	ABCB6 inh CP1	others
Cn1c(C(=O)N2CCCC(C(=O)NCCCSC3CCCCC3)C2)cc2sccc21 (configuration not stated)	0	i	94	-4	-4	·
CN(C)c1ccc(S(=O)(=O)NCC(=O)NCc2ccccc2)cc1[N+](=O)[O-]	0	i	98	-2	-4	·
Cc1onc(-c2ccccc2Cl)c1C(=O)NCC1CCCO1 (configuration not stated)	3	i	74*	5	-3	101
COc1ccccc1N(C)S(=O)(=O)c1ccc(C(=O)N2CCCC(C(F)(F)F)C2)cc1 (configuration not stated)	0	i	74*	-5	0	102
O=C1CC(c2ccccc2)CC(O)=C1C=NCc1ccccc1Cl (configuration not stated)	0	i	15*	0	-3	97
CCOC(=O)c1cc(C#N)c(SC)nc1C	-1	i	98	0	2	·
O=[N+]([O-])c1cnccc1Nc1ccccc1	2	i	93	-3	1	·
CC(=O)c1ccc(NS(=O)(=O)c2ccc(C)cc2)cc1	-2	i	91	-7	3	·
CCCc1nc2ccc(Br)cn2c1Cc1ccccc1OC	-1	i	95	-11	·	·
CCc1ccc(C(=O)C(C)OC(=O)Cn2[nH]c(=O)c3ccccc3c2=O)cc1 (configuration not stated)	-2	i	97	44	-1	·
CC(C)n1nnnc1C1c2ccccc2C(=O)N1Cc1cccs1 (configuration not stated)	0	i	95	·	·	·
CCC(=O)Nc1ccc2c(c1)nc1n2CCSC1	0	i	70*	0	0	99
COc1ccc(C(=O)OCC(=O)Nc2cc(C)c(C)cc2[N+](=O)[O-])cc1	-2	i	57*	-4	5	102
O=c1[nH]c(-[n+]2ccccc2)c(/C=N/NC([S-])=Nc2ccccc2)s1	0	i	131	2	-3	·
COc1ccc(CN(CC(=O)NCC2CCCO2)C(=O)CCC(=O)Nc2cc(C)on2)cc1 (configuration not stated)	0	i	95	3	1	·
C(=N\Nc1nc2ccccc2[nH]1)/c1ccccn1	-3	i	100	-28	·	·
O=C(Cn1cc(C(=O)c2cccs2)c2ccccc21)NC1CCCCC1	6	i	60*	-3	2	100
CCOc1ccccc1NC(=O)c1nc(S(=O)(=O)Cc2ccccc2)ncc1Cl	12	?	44*	-16	-8	·	K562 vector FC=276
CCc1ccc(NC(=O)c2nc(S(=O)(=O)Cc3ccccc3)ncc2Cl)cc1	0	?	66*	-16	-8	·	K562 vector FC=259
CCOC(=O)N1c2ccccc2Sc2ccccc21	1	i	97	5	-3	·
O=C(O)CC(SCC(=O)NC1CCCc2ccccc21)C(=O)O (configuration not stated)	0	i	92	-2	-3	·
C1CCCCCC2(CCCCC1)OCC(CN1CCOCC1)O2 (configuration not stated)	0	i	104	-9	1	·
Cc1ccc(C(=O)NCCCn2ccnc2)cc1C	0	i	95	-2	-2	·
COc1ccc(CCn2c(N)c(C(=O)NCc3ccco3)c3nc4ccccc4nc32)cc1	-1	·	111	25	-6	·
CCCc1nnc(NC(=O)c2nc(S(=O)(=O)Cc3ccc(C)cc3)ncc2Cl)s1	0	i	91	-8	-7	·	K562 vector FC=261
